Measured values reported in PubChem BioAssay (NCATS).
Inconclusive results are not listed. The source made the active and inactive calls. Unless noted, calls come from the whole dose curve; as a rule, active = well fitted curve in the direction sought with a large enough effect; inconclusive = small, poorly fitted or top-dose-only effect, or another doubt; inactive = no such curve, though single readings can be large; an effect the other way counts as inactive or inconclusive.

How the values were obtained:
[1] = molecular target: Aldehyde dehydrogenase, mitochondrial (Homo sapiens) (UniProt P05091); assay: qHTS for Inhibitors of the Aldehyde Dehydrogenase Family (ALDH2) Confirmatory screens (AID 2061303; active = well fitted inhibition curve with a large enough effect; title and protocol of this record describe different tests; note: nearly all actives have a fitted effect of over 45% in size; note: potency is the fitted concentration of half-maximal effect)
[2] = qHTS for Inhibitors of the Aldehyde Dehydrogenase Family (ALDH1A2, ALDH1A3, ALDH2, ALDH3A1) (AID 2061307); note: nearly all actives have a fitted effect of over 50% in size; for Potency: test system not described further here; potency is the fitted concentration of half-maximal effect
[3] = molecular target: Aldehyde dehydrogenase, mitochondrial (Homo sapiens) (UniProt P05091); assay: qHTS for Inhibitors of the Aldehyde Dehydrogenase Family (ALDH2) Primary screen (AID 2061308); note: nearly all actives have a fitted effect of over 55% in size; note: potency is the fitted concentration of half-maximal effect
[4] = molecular target: Retinal dehydrogenase 2 (Homo sapiens) (UniProt O94788); assay: qHTS for Inhibitors of the Aldehyde Dehydrogenase Family (ALDH1A2) Confirmation screens (AID 2061314); note: nearly all actives have a fitted effect of over 65% in size; note: potency is the fitted concentration of half-maximal effect
[5] = molecular target: Retinaldehyde dehydrogenase 3 (Homo sapiens) (UniProt P47895); assay: qHTS for Inhibitors of the Aldehyde Dehydrogenase Family (ALDH1A3) Primary screen (AID 2061315); note: potency is the fitted concentration of half-maximal effect
[6] = molecular target: Aldehyde dehydrogenase 1A1 (Homo sapiens) (UniProt P00352); assay: qHTS for Inhibitors of the Aldehyde Dehydrogenase Family (ALDH1A1) Confirmatory screens (AID 2061316); note: nearly all actives have a fitted effect of over 65% in size; note: potency is the fitted concentration of half-maximal effect
[7] = BET inhibitor-based combinations targeting novel dependencies in MECOM-rearranged (r) AML: SET-2 cell line (AID 2202231); details: SET-2 AML cells viability, CellTiter-Glo luminescence, 48 h; viability: active compounds read low, series mostly up to about 46 µM;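 note: plate controls were DMSO treated cells for no effect and wells without cells for full effect; nearly all actives have a fitted effect of over 35% in size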
Procedure, shortened: (§1)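 Viability of cells (500 per well) is scored by luminescent CellTiter-Glo at 48 hr post-dosing. Eleven-point titrations are normalized to DMSO and empty controls and reduced to AUC values.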

[8] = BET inhibitor-based combinations targeting novel dependencies in MECOM-rearranged (r) AML: OCI-AML3 cell line (AID 2202232); details: Potency: OCI-AML3 viability;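 note: series mostly up to about 46 µM; plate controls were DMSO vehicle wells for no effect and wells without cells for full effect; nearly all actives have a fitted effect of over 35% in size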
Procedure, shortened: as §1

[9] = BET inhibitor-based combinations targeting novel dependencies in MECOM-rearranged (r) AML: UCSD-AML1 cell line (AID 2202235);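 note: series mostly up to about 46 µM; plate controls were DMSO vehicle wells for no effect and blank wells for full effect; nearly all actives have a fitted effect of over 40% in size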
Procedure, shortened: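 Using pin-tool transfer, drugs were added in 11 doses to cells (500/well), incubated 48 hr, and assessed with CellTiter-Glo. Z-AUC is a mean-centring transformation applied separately to each screened line.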

[10] = BET inhibitor-based combinations targeting novel dependencies in MECOM-rearranged (r) AML: AML-191 cell line (AID 2202236;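 note: plate controls were vehicle wells for no effect and wells without cells for full effect; nearly all actives have a fitted effect of over 35% in size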)
Procedure, shortened: as §1

[11] = BET inhibitor-based combinations targeting novel dependencies in MECOM-rearranged (r) AML: AML-194 cell line (AID 2202237;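 note: plate controls were vehicle wells for no effect and wells without cells for full effect; nearly all actives have a fitted effect of over 40% in size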)
Procedure, shortened: as §1

O=C(Cc1ccc(Cl)c(Cl)c1)Nc1ccc(S(=O)(=O)O)cc1
inactive: Potency [1] | Potency [2] | Potency [3] | Potency [4] | Potency [5] | Potency [6]

Cc1nnc(-c2cnn(C)c2N)n1CCc1ccccc1
inactive: Potency [1] | Potency [2] | Potency [3] | Potency [4] | Potency [5] | Potency [6]

O=C1c2ccccc2C(=O)N1Cc1cccnc1
inactive: Potency [1] | Potency [2] | Potency [3] | Potency [4] | Potency [5] | Potency [6]

CC1CC(O)CC(C)(C)C1(O)CCO (centres undefined)
inactive: Potency [1] | Potency [2] | Potency [3] | Potency [4] | Potency [6]

COc1cccc(CNc2ccc(S(=O)(=O)Nc3ccc(C4CCNCC4)cc3)cc2)c1O
inactive: Potency [1] | Potency [2] | Potency [3] | Potency [5]

COc1ccc(C2Nc3ccccc3C(=O)N2Cc2ccccc2)cc1COc1ccc(Cl)cc1 (centres undefined)
inactive: Potency [1] | Potency [3] | Potency [5]
active: Potency [2] 5.65 µM

C[C@H](N)C(=O)Nc1cccc(-c2nn3c(=O)cc(N4CCNCC4)nc3s2)c1
inactive: Potency [1] | Potency [2] | Potency [3] | Potency [5]

CN1CCN(c2cccc(Nc3nn4c(=O)c5ccc(F)cc5nc4s3)c2)CC1
inactive: Potency [1] | Potency [2] | Potency [3] | Potency [5]

NC(=O)C[C@H](N)C(=O)Nc1ccc(Cl)cc1C(=O)c1ccc[nH]1
inactive: Potency [1] | Potency [2] | Potency [3] | Potency [4] | Potency [5] | Potency [6]

CN(C)c1ccc(/C=C/C(=O)Nc2cccc([S+](=O)([O-])Nc3ccccc3F)c2)cc1
inactive: Potency [1] | Potency [2] | Potency [3] | Potency [5]

O=C(/C=C/c1ccc2c(c1)OCO2)Nc1cccc([S+](=O)([O-])Nc2ccccc2F)c1
inactive: Potency [1] | Potency [2] | Potency [3] | Potency [4] | Potency [5] | Potency [6]

FC(F)(F)c1ccc(-c2nc(-c3nnc4n3CCCCC4)c(C(F)(F)F)o2)cc1
inactive: Potency [1] | Potency [2] | Potency [3] | Potency [5]

N[C@@H](CO)C(=O)Nc1ccc(Cl)cc1C(=O)c1ccc[nH]1
inactive: Potency [1] | Potency [2] | Potency [3] | Potency [5]

N#Cc1c(-c2ccc(O)cc2)no[n+]1[O-]
active: Potency [2] 12.7 µM
inactive: Potency [1] | Potency [3] | Potency [5]

Cc1ccc(OCCn2c(CCNC(=O)c3cccs3)nc3ccccc32)cc1
inactive: Potency [1] | Potency [2] | Potency [3] | Potency [5]
active: Potency [4] 31.8 µM | Potency [6] 12.7 µM

Cc1c(Cl)cccc1NS(=O)(=O)c1cc2c(cc1Cl)CCC(=O)N2
active: Potency [4] 12.7 µM
inactive: Potency [1] | Potency [2] | Potency [3] | Potency [5] | Potency [6]

O=C(Nc1ccc2ccccc2c1)Nc1nnc(Br)s1
inactive: Potency [3] | Potency [5]
active: Potency [1] 7.94 µM | Potency [2] 15.8 µM

CC1(C)CC2CC(C)(CN2S(=O)(=O)c2ccc(C(=O)Nc3cccc(S(=O)(=O)N4CCOCC4)c3)cc2)C1 (centres undefined)
active: Potency [1] 0.355 µM | Potency [2] 0.447 µM | Potency [4] 8.96 µM
inactive: Potency [3] | Potency [5] | Potency [6]

Cc1nc(C2=NC(c3ccccc3Cl)C3=C(CCCC3=O)N2)cs1 (centres undefined)
inactive: Potency [1] | Potency [2] | Potency [3] | Potency [5]

O=[N+]([O-])c1ccccc1CSc1nc2ncc(Br)cc2[nH]1
inactive: Potency [1] | Potency [2] | Potency [3] | Potency [4] | Potency [5]
active: Potency [6] 12.7 µM

COc1cc([C@@H](O[C@@H]2O[C@H](CO)[C@@H](O)[C@H](O)[C@H]2O)[C@@H]2CO[C@H](c3ccc(O)c(OC)c3)[C@H]2CO)ccc1O
inactive: Potency [1] | Potency [2] | Potency [3] | Potency [4] | Potency [6]

CCCc1nnc(-c2cnn(C)c2N)n1CCCn1ccnc1
inactive: Potency [1] | Potency [2] | Potency [3] | Potency [4] | Potency [5] | Potency [6]

COc1ccc(CCCN2CCC(COC(c3ccccc3)c3ccccc3)CC2)cc1
inactive: Potency [1] | Potency [2] | Potency [3] | Potency [4] | Potency [5] | Potency [6]

O=C(CCCc1ccc2cccnc2n1)NCc1cc(-c2ccc(F)c(C(F)(F)F)c2)no1
inactive: Potency [1] | Potency [2] | Potency [3] | Potency [4] | Potency [5] | Potency [6] | viability [7] 106% | Potency [8] | Potency [9] | Potency [10] | Potency [11]

Cc1ccc(OCCn2c(CCNC(=O)c3cccnc3)nc3ccccc32)cc1
inactive: Potency [1] | Potency [2] | Potency [3] | Potency [4] | Potency [5] | Potency [6]

O=C(O)CSc1cc(NS(=O)(=O)c2ccc(Br)cc2)c2ccccc2c1O
inactive: Potency [2]
active: Potency [1] 1.79 µM | Potency [3] 7.08 µM | Potency [4] 0.4 µM | Potency [5] 0.631 µM | Potency [6] 0.565 µM
